Compound activity deposited in PubChem by National Center for Advancing Translational Sciences (NCATS).
In the library only some 2.4% were active in any assay of this set; here they are far more common.
POLB inh = DNA polymerase beta (human) inhibition; AID 485314; P06746; hit rate 1.3% among 340,000; Pol beta primer extension/strand displacement, fluorescence kinetic; Potency, µM (doses to about 114 µM), without a hit: at the highest dose activity change, negative = inhibition, usual class: inhibitors; note: % is set by controls: 0 for no effect and ±100 for the full control effect
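Preincubation: enzyme (10 nM) with compound, 15 min, RT. Reaction: substrate added to 50 nM final. Reads: 0 and 10 min. Analysis: normalized, Hill fit.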
Pol iota inh = blocks human DNA polymerase iota activity. Q9UNA4. Pol iota fluorescent replication assay, 10 min. Potency, µM (titrated, usually from 115 µM), inactives show at the highest dose activity, negative = inhibition, hits mostly inhibitors. hit rate 1% among 390,000
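Pol iota at 10 nM preincubated 15 min with compounds at room temperature; reaction started with fluorescent substrate, 50 nM final. Fluorescence read kinetically at 0 and 10 min; buffer-only wells as negative control.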
POLK inh = blocks human DNA polymerase kappa activity. purified Pol kappa, fluorescent DNA synthesis assay, 10 min. Potency, µM (titrated, usually from 107 µM), inactives show at the highest dose activity, negative = inhibition, actives largely listed as inhibitors. hit rate 0.53% among 400,000; note: % is set by controls: 0 for no effect and ±100 for the full control effect
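Fluorescent qHTS in 1536-well format: enzyme (10 nM) and compound sat 15 min at room temperature before 50 nM substrate (final) was added. Signal taken at 0 and 10 min; no-enzyme buffer wells were negative controls.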
POLH inh = blocks human DNA polymerase eta activity; Q9Y253; recombinant Pol eta, fluorescent DNA replication assay; Potency, µM (titrated, usually from 114 µM), for the others: at the top dose activity change, negative = inhibition, most hits filed as inhibitors; hit rate 1.2% among 390,000; AID 588591; note: % is set by controls: 0 for no effect and ±100 for the full control effect
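Pol eta (10 nM) was preincubated with compounds for 15 min at room temperature, after which fluorescent replication substrate (50 nM final) was added to start the reaction. Fluorescence was read kinetically at 0 and 10 min.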
FEN1 inh = blocks human flap endonuclease 1; Recombinant FEN1 flap cleavage, fluorescence, 15 min; hit rate 0.35% among 390,000; Potency, µM (highest dose often 114 µM), for inactives: at the highest dose activity change, negative = inhibition, most hits filed as inhibitors; note: % is set by controls: 0 for no effect and ±100 for the full control effect; nearly all actives have a fitted effect of over 65% in size
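Compounds are tested as a concentration series against 10 nM FEN1; after a 15 min room-temperature preincubation, 50 nM substrate starts cleavage, with plate reads at 0 and 15 min. Normalized responses are fitted by a Hill equation.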
PGK inhibitor = blocks T. brucei phosphoglycerate kinase; P07378; PGK/GAPDH coupled, Kinase-Glo luminescence, 60 min; Potency, µM (top dose mostly 57.5 µM), for inactives: at the top dose activity change, negative = inhibition, most hits filed as inhibitors; hit rate 0.043% among 380,000; AID 602233; note: % is set by controls: 0 for no effect and ±100 for the full control effect; nearly all actives have a fitted effect of over 60% in size
Target sequence (P07378 whole entry, looked up): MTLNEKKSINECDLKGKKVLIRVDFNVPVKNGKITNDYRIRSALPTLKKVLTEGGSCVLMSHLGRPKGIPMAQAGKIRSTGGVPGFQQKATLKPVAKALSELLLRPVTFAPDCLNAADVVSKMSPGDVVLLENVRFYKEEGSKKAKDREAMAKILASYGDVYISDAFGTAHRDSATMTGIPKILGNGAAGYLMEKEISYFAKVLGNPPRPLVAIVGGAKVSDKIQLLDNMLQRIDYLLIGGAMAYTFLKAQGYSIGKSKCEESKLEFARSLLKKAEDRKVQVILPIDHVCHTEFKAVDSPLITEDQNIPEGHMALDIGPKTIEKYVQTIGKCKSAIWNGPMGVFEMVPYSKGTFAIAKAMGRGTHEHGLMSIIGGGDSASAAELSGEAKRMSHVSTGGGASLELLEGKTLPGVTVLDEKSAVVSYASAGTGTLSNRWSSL
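Luminescent ATP detection (Kinase-Glo Plus) follows a 60-minute room-temperature incubation, with wells lacking PGK as controls. Buffer: 100 mM TEA (pH 7.6), 5 mM MgCl2, 0.01% Tween-20. Coupling enzyme GAPDH (100 nM final) supplies unstable 1,3-BPG in-well.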
Starred values were filed as active, the others as inactive; i = inactive; u = inconclusive; x = not tested or not shown; [ ] = remark or other dose. Calls come from the whole dose curve; as a rule, active = well fitted curve in the direction sought with a large enough effect; inconclusive = small, poorly fitted or top-dose-only effect, or another doubt; inactive = no such curve, though single readings can be large; an effect the other way counts as inactive or inconclusive. Potency is the fitted concentration of half-maximal effect.

SMILES	POLB inh	Pol iota inh	POLK inh	POLH inh	FEN1 inh	PGK inhibitor
CCN1CCN(Cc2c(O)ccc3c2O/C(=C\c2ccccc2)C3=O)CC1	-23.2%	14.0%	0.3%	-17.4%	-4.2%	-0.2%
C=CC1=C(C)C2=NC1=CC1=NC(=CC3=NC(=CC4=NC(=C2)C(C)=C4CCC(=O)O)C(CCC(=O)O)=C3C)C(C=C)=C1C.[Zn]	x	x	3.55µM*	x	x	x
CCOc1ccc(CCNC(=O)CCCn2nc(C)c3sc4ccccc4c3c2=O)cc1OCC	6.6%	u	-16.7%	-5.7%	1.1%	9.1%
CN1CCc2c(sc(NC(=O)c3cc4cc([N+](=O)[O-])ccc4s3)c2C(N)=O)C1	22.4µM*	x	x	x	x	x
O=C1c2cccc3c(O)ccc(c23)C(=O)N1c1ccc(Cl)cc1	-24.0%	u	-26.5%	-18.4%	-18.6%	2.7%
O=C(O)c1ccc(COc2ccccc2[N+](=O)[O-])o1	u	0.5%	-9.4%	12.6µM*	-2.9%	-1.9%
O=C(COCc1cc(-c2cccs2)on1)Nc1cccc(Cl)c1Cl	25.9%	6.0%	0.0%	0.1%	-5.5%	i
CCCCC[C@H](O)/C=C/[C@H]1C=CC(=O)[C@@H]1C/C=C\CCCC(=O)O	3.16µM*	x	2.4%[19.4 µM]	x	x	x
CCCc1nn2c(=O)cc(COC(=O)c3cccc(NC(=O)c4ccc(OCC)cc4)c3)nc2s1	-25.2%	15.0%	-2.5%[60.1 µM]	-9.7%	-5.3%	-12.5%
Cc1nn(CCCC(=O)NCCc2ccc(Cl)cc2)c(=O)c2c1sc1ccccc12	u	27.2%	u	-13.8%	44.7µM*	-3.7%
COc1ccc2c(CC(=O)OCC(=O)Nc3ccc(C)cc3)coc2c1	x	u	u	20µM*	-0.3%	-12.0%
O=C(O)c1cc2cc(Cl)cc(Cl)c2oc1=O	79.4µM*	u	u	u	-4.6%	-3.6%
O=C(O)CCc1ccc(-c2ccc(F)cc2)n1CC(=O)O	-3.3%	u	-12.7%	11.2µM*	-10.6%	-0.8%
COC(=O)C[C@H]1c2ccccc2S(=O)(=O)N1c1ccc(N(C)C)cc1	x	27.0%	9.5%	x	-0.9%	x
Clc1ccc2c(N/N=C/c3cccc(Br)c3)ccnc2c1	31.6µM*	-12.1%	-11.4%	2.0%	-12.6%	5.9%
CCOC(=O)c1c(/N=C/c2ccc(OC)cc2O)sc2c1CCN(C)C2	-3.3%	u	u	u	-23.3%	8.6%
C[C@]12C=CC(=O)N[C@@H]1CC[C@@H]1C2CC[C@]2(C)C(C(=O)Nc3cc(C(F)(F)F)ccc3C(F)(F)F)CC[C@@H]12 (some centres not stated)	x	x	-5.9%[60.1 µM]	x	x	x
CCC(=O)OC1(C)C(=O)C=C2C=C(c3ccsc3)OC=C2C1=O (configuration not stated)	50.1µM*	17.8µM*	50.1µM*	50.1µM*	39.8µM*	-12.5%
Cc1cc2c(cc1C)N[C@]1(C[C@H]3CCCC(=O)N4CC[C@@H](C1)[C@@H]34)C(=NC1CCCCC1)N2	x	8.0%	4.2%	x	-3.7%	x
C[n+]1ccc(/C=C/c2ccc(Br)cc2)cc1	-31.5%	u	89.1µM*	-24.6%	-11.4%	-8.4%
O=C(Nc1cccc2cccnc12)c1ccc(Br)cc1	x	-8.5%	-0.8%	x	-26.8%	x
Brc1ccc2c(ccc[n+]2CCc2ccccc2)c1	x	1.8%	7.5%	x	15.6%	x
COc1ccc2cc3cc(C(=O)Nc4ccccc4C)oc3nc2c1	0.2%	-14.8%	3.0%	-1.7%	10.0%	-0.1%
C#CCOC(=O)c1ccccc1C(=O)OCC#C	9.1%	5.2%	-4.9%	-3.5%	4.8%	-3.1%
O=C(NCCc1ccccc1)c1sc2ncccc2c1-n1cccc1	3.4%	25.9%	-8.6%[60.1 µM]	-23.3%	u	6.4%
SMILES	POLB inh	Pol iota inh	POLK inh	POLH inh	FEN1 inh	PGK inhibitor
O=C(Cn1c(=O)n(Cc2ccco2)c(=O)c2c3c(sc21)CCCCC3)Nc1ccccc1	31.6µM*	12.6µM*	u	50.1µM*	u	-5.2%
COc1ccccc1/C=C/C=N/NC(=O)c1ccccn1	36.8%	4.0%	-0.1%	-2.5%	-3.4%	-3.5%
Cc1ccc(NC(=O)N(Cc2cn(C)c3ccccc23)C2CCCCC2)cc1C	-1.8%	2.7%	-10.0%	-28.2%	6.6%	0.9%
NS(=O)(=O)c1ccc(CCNC(=O)Cn2c(=O)c3cccn3c3ccc(F)cc32)cc1	44.7µM*	-8.2%	-13.4%	6.1%	5.0%	-5.0%
CCOc1ccc(-n2c(/C=C/c3cccc(F)c3)nc3cc(OC)c(OC)cc3c2=O)cc1	3.5%	-9.8%	-0.4%[60.1 µM]	-16.1%	4.9%	-6.6%
CC(C)=CCC/C(C)=C/CC/C(C)=C/CSc1ccccc1C(=O)O	u	25.1µM*	x	31.6µM*	x	x
CN(C)c1ccc(C=Nc2cnc3ccccc3c2)cc1	x	4.5%	-14.6%	x	4.1%	x
C(=C\n1nnc2ccccc21)/c1ccc[nH]1	x	u	25.1µM*	50.1µM*	u	-9.1%
COc1ccc(/C=C2/SC(=S)N(NS(=O)(=O)c3ccccc3)C2=O)cc1	2.8%	75.7%	-15.8%	89.1µM*	5.0%	-2.8%
O=C(COC(=O)c1ccc([N+](=O)[O-])s1)NC(c1ccccc1)c1ccccc1	u	90.9%	-17.8%	-17.1%	-7.8%	3.3%
COCCn1nnnc1C(c1cc2cc(OC)c(OC)cc2[nH]c1=O)N1CCN(c2ccc(O)cc2)CC1 (configuration not stated)	-3.2%	44.7µM*	-26.9%	-8.9%	-11.2%	7.0%
Cc1ccccc1NC(=S)NC(=O)/C=C/c1ccco1	31.6µM*	u	u	17.8µM*	79.4µM*	-11.8%
Cc1cc(C)cc(-n2nnc(-c3nc(-c4ccccc4F)no3)c2C)c1	-1.3%	6.7%	0.3%	4.1%	2.4%	-1.2%
Nc1nnc(CC(=O)N/N=C/c2ccc(-c3ccc(F)cc3)o2)s1	-14.8%	u	-8.9%	-10.1%	3.0%	2.2%
O=C(NCc1ccco1)C(c1ccc(F)cc1)N(CC1CCCO1)C(=O)Cn1nnc2ccccc21 (configuration not stated)	0.316µM*	16.2%	-6.3%	-17.2%	-14.1%	2.4%
O=C(Nc1ccccc1-c1ccccc1)C1CCCCC1	28.5%	89.1µM*	-8.7%	-10.4%	9.4%	i
Oc1ccc(-c2nc(-c3ccc(O)c(O)c3)cs2)cc1	39.8µM*	u	u	u	-12.2%	-6.5%
CC(=O)Nc1ccc(S(=O)(=O)Nc2nc3ccccc3nc2Nc2ccc(O)c(C(=O)O)c2)cc1	15.3%	20µM*	79.4µM*	-9.3%	u	7.7%
